Structures are written as SMILES. Results filed as inconclusive are left out. A call without a number means that no potency is given here. The source made the active and inactive calls. Calls come from the whole dose curve; as a rule, active = well fitted curve in the direction sought with a large enough effect; inconclusive = small, poorly fitted or top-dose-only effect, or another doubt; inactive = no such curve, though single readings can be large; an effect the other way counts as inactive or inconclusive. Bridge positions count the residues as written; N and C are the ends. Square brackets hold non-standard residues; d marks the D form. Side chains are listed from the residue outwards. Peptide text beside a SMILES is read from it. * marks the point of attachment. Phg(4-OMe) = COc1ccc([C@H](N)C(=O)O)cc1; d(aIle) = CC[C@H](C)[C@@H](N)C(=O)O; d(aThr) = C[C@@H](O)[C@@H](N)C(=O)O; NMeF = CN[C@@H](Cc1ccccc1)C(=O)O; Isobutyryl = CC(C)C(=O)*
Potency is the fitted concentration of half-maximal effect.

One test in a line: A2780 Cisplatin Sensitive Ovarian Cancer Cell Toxicity qHTS against the NCATS CANVASS Library (AID 1347353). Note: nearly all actives have a fitted effect of over 60% in size. Conditions: A2780 ovarian cancer viability, ATPLite luminescence, 72 h; series mostly up to 46.1 µM. In outline:
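Luminescent ATP content (ATPLite, 10 min at room temperature) served as the read-out after cells had been exposed to compounds for 72 hours at 37 °C. Dosing followed an 11-point concentration series.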
Consider `C=C1CC[C@@H](Br)C(C)(C)[C@]12CC=C(C)C(=O)C2`, for which the Potency entry was “inactive”.
Still for that read-out and setting: the result for `C=CC(CCCCC)C1C(=O)NC(=O)C1C(=O)C1C(/C=C/C)C=CC2CC(C(=O)O)CC(C)C21` (stereo unspecified) reads 7.43 µM (active); that for `COc1cc(/C=C/C(=O)OC[C@@H](Cc2ccc(O)c(OC)c2)[C@@H](COC(=O)/C=C/c2ccc(O)c(OC)c2)Cc2ccc(O)c(OC)c2)ccc1O`, 9.35 µM (active); that for `O=C1CC2OCC=C3CN4C5CC3C2[C@@H]2N1c1ccccc1[C@]52C[C@@H]4C1=C[C@H]2C3CC4N(CC[C@@]45c4ccccc4N(C1=O)[C@@H]25)C/C3=C/CO` (stereo partly specified), 7.43 µM (active).
On the same count and under the same terms, the result for `CC[C@H](C)[C@H]1NC(=O)[C@@H](NC(=O)C(C)C)[C@@H](C)OC(=O)[C@H](COC(=O)CNC(C)=O)NC(=O)[C@@H]([C@@H](C)O)NC(=O)[C@H](Cc2ccccc2)N(C)C(=O)[C@H](c2ccc(OC)cc2)NC1=O` (Isobutyryl-T[d(aIle)][Phg(4-OMe)][NMeF][d(aThr)]S([Gly-Ac]); ester 1-C) reads “inactive”; that for `C=C(C)CC[C@H](Cc1c(O)cc(O)c2c1O[C@H](c1ccc(O)cc1)CC2=O)C(=C)C`, 23.5 µM (active); that for `C[C@]12CC[C@]3(C1)[C@H](CC2=O)C[C@@H](OC(=O)c1ccccc1)[C@H]1[C@](C)(C(=O)O)CCC[C@@]13C`, 16.6 µM (active).
On the same count and under the same terms, to `C=C[C@](Cl)(CBr)CCC=C(C)C` belongs 20.9 µM (active); to `O[C@H]1c2ccccc2-c2c3c(cc4c2[C@@H]1NCC4)OCO3`, 11.8 µM (active).
For `C[C@]12CCC[C@](C)(C(=O)O)[C@@H]1CC[C@@]1(C)c3cocc3CC[C@H]21`, the Potency result is “inactive”.
As to `COc1cc(C2OCC3C(c4ccc(O)c(OC)c4)OCC23)ccc1O` (stereo unspecified), the outcome is “inactive [at 9.19 µM]”.
As for `COc1cc2c(c(O)c1O)C(=O)c1c(coc1C)C2=O`, the Potency is 4.69 µM (active).
Still for that read-out and setting: the result for `CCC(=O)N[C@@H](C[C@H](C)C(Cl)(Cl)Cl)C(=O)N1C(=O)C=C(OC)[C@@H]1CC(C)C` reads 26.4 µM (active); that for `C/C1=C/[C@@H](C)[C@H](O)[C@@H](O)/C=C/CC/C=C/C(=O)O[C@@H]1[C@H](C)C(=O)CCCC1CC(=O)NC(=O)C1`, “inactive”; that for `CC[C@H]1[C@H](C)[C@H](c2cc(OC)c(OC)cc2OC)[C@@H](C)[C@H](c2cc(OC)c(OC)cc2OC)[C@@]12C=C(OC)C(=O)C=C2OC`, 14.8 µM (active).
On the same count and under the same terms, the result for `CC(=O)Oc1cc2c(c(OC(C)=O)c1C1CCc3cc(Cl)c(Cl)n31)C(=O)n1c-2cc(Cl)c1Cl` (stereo unspecified) reads 11.8 µM (active); that for `CC(C)C[C@@H]1c2c(O)c(C=O)c(O)c(C=O)c2O[C@]2(C)C=C[C@@H](C(C)C)C[C@H]12`, “inactive”.
For the compound `C/C=C(/C)c1cc(O)c(C)c2c1Oc1cc(O)cc(C)c1C(=O)O2`, the Potency entry is “inactive”.
`COC12OC1(C13OC1(OC)C(=O)c1cc4cc(C)oc(=O)c4c(O)c1C3O)C(O)c1c(cc3cc(C)oc(=O)c3c1O)C2=O` (stereo unspecified): the Potency result is “inactive”.

A further test is described as follows: UWB1.289-WTBRCA1 Cancer Cell Toxicity qHTS against the NCATS CANVASS Library (AID 1347354). Conditions: UWB1.289-WTBRCA1 viability, CellTiter-Glo luminescence, 72 h; series mostly up to 38.3 µM. In outline:
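Luminescent ATP read-out (CellTiter-Glo, 15min at room temperature) measures survival after cells face an 11-point compound series for 72 hours at 37 degrees C/5% CO2.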
Background: In qHTS, concentration-response curves come from the screen itself.
Consider `CC(C)=CCC[C@]12c3cc4c(cc3CC[C@@]1(C)[C@H](C)CC[C@@H]2O)[nH]c1ccccc14`, for which the Potency result was “inactive”.
On to `C/C=C/C1C=CC2CC(C)CC(C)C2C1C(=O)CC(=O)NC(CO)C/C=C/CCCCC` (stereo unspecified), for which the Potency result was “inactive”.
Still for that read-out and setting: to `C=C1CC[C@@H](Br)C(C)(C)[C@]12CC=C(C)C(=O)C2` belongs “inactive”.
Still for that read-out and setting: to `C=C[C@@]1(C)CC[C@@H]([C@H](C)C(=O)/C=C/C(C)(C)O)O1` belongs “inactive”; to `O=C1CC2OCC=C3CN4C5CC3C2[C@@H]2N1c1ccccc1[C@]52C[C@@H]4C1=C[C@H]2C3CC4N(CC[C@@]45c4ccccc4N(C1=O)[C@@H]25)C/C3=C/CO` (stereo partly specified), “inactive”.
Still for that read-out and setting: the result for `C=C1CC[C@@H](O[C@H]2C[C@@](O)([C@H](C)NC(=O)c3[nH]c(C)c(Cl)c3Cl)[C@H](O)[C@@H](C)O2)[C@@H]2C=C[C@H](C)C(/C(O)=C3/C(=O)[C@H](C(C)C)N([C@@H]4O[C@H](C)[C@H](OC(N)=O)[C@H](OC(C)=O)[C@@H]4OC)C3=O)[C@@H]12` (stereo partly specified) reads “inactive”.
Consider `CC[C@H](C)[C@H]1NC(=O)[C@@H](NC(=O)C(C)C)[C@@H](C)OC(=O)[C@H](COC(=O)CNC(C)=O)NC(=O)[C@@H]([C@@H](C)O)NC(=O)[C@H](Cc2ccccc2)N(C)C(=O)[C@H](c2ccc(OC)cc2)NC1=O` (Isobutyryl-T[d(aIle)][Phg(4-OMe)][NMeF][d(aThr)]S([Gly-Ac]); ester 1-C), for which the Potency result was “inactive”.
Still for that read-out and setting: the result for `C=C(C)CC[C@H](Cc1c(O)cc(O)c2c1O[C@H](c1ccc(O)cc1)CC2=O)C(=C)C` reads “inactive”; that for `COc1c(O)cc2c(c1O)C(=O)c1c(coc1C)C2=O`, “inactive”.
Still for that read-out and setting: the result for `C[C@]12CC[C@]3(C1)[C@H](CC2=O)C[C@@H](OC(=O)c1ccccc1)[C@H]1[C@](C)(C(=O)O)CCC[C@@]13C` reads “inactive”; that for `Cc1occ2c1C(=O)c1c(cc(O)c(O)c1O)C2=O`, “inactive”; that for `COc1ccc2[nH]c3c(c2c1)CCN1C[C@H]2C[C@@H](OC(=O)c4cc(OC)c(OC)c(OC)c4)[C@H](OC)[C@@H](OC)[C@H]2C[C@H]31`, “inactive”.
In the case of `C=C[C@](Cl)(CBr)CCC=C(C)C`, the Potency entry was “inactive”.
Same read-out and setting: the result for `CC(=O)O[C@H]1c2ccccc2-c2c3c(cc4c2[C@@H]1N(C(C)=O)CC4)OCO3` reads “inactive”; that for `C=CC(CCCCC)C1C(=O)NC(=O)C1C(=O)C1C2C(C)CC(C(=O)O)CC2CC1(O)C(=O)/C=C/C` (stereo unspecified), “inactive”.
Still for that read-out and setting: to `O[C@H]1c2ccccc2-c2c3c(cc4c2[C@@H]1NCC4)OCO3` belongs “inactive”.
The same measure, in the same setting: to `C[C@]12CCC[C@](C)(C(=O)O)[C@@H]1CC[C@@]1(C)c3cocc3CC[C@H]21` belongs “inactive”.
For the compound `COc1cc(C2OCC3C(c4ccc(O)c(OC)c4)OCC23)ccc1O` (stereo unspecified), the outcome is “inactive [at 7.64 µM]”.
As for `C[n+]1cc2cc(C(N)=O)[nH]c3c(=N)c(Cl)c(N)c1c23`, the Potency entry is “inactive”.
On to `COc1cc2c(c(O)c1O)C(=O)c1c(coc1C)C2=O`, for which the Potency was 18.8 µM (active).
For the compound `CCC(=O)N[C@@H](C[C@H](C)C(Cl)(Cl)Cl)C(=O)N1C(=O)C=C(OC)[C@@H]1CC(C)C`, the Potency result is “inactive”.
Same read-out and setting: to `C/C1=C/[C@@H](C)[C@H](O)[C@@H](O)/C=C/CC/C=C/C(=O)O[C@@H]1[C@H](C)C(=O)CCCC1CC(=O)NC(=O)C1` belongs “inactive”; to `CC[C@H]1[C@H](C)[C@H](c2cc(OC)c(OC)cc2OC)[C@@H](C)[C@H](c2cc(OC)c(OC)cc2OC)[C@@]12C=C(OC)C(=O)C=C2OC`, “inactive”.
On the same count and under the same terms, to `COc1cc2c(cc1OC)[C@@H](c1ccc3c(c1)OCO3)C(C)C(C)C2=O` (stereo partly specified) belongs “inactive”; to `C/C=C(/C)c1c(Cl)c(O)c(C)c2c1Oc1c(Cl)c(O)c(Cl)c(C)c1C(=O)O2`, “inactive”; to `CC(C)C[C@@H]1c2c(O)c(C=O)c(O)c(C=O)c2O[C@]2(C)C=C[C@@H](C(C)C)C[C@H]12`, “inactive”.
On the same count and under the same terms, to `C/C=C(/C)c1cc(O)c(C)c2c1Oc1cc(O)cc(C)c1C(=O)O2` belongs “inactive”.
Turning to `CC(C)[C@]12CC[C@@]3(C)[C@H](C)CC[C@H](O)[C@@]3(CC1)c1cc3c(cc12)[nH]c1ccccc13`, the Potency entry is “inactive”.
Still for that read-out and setting: to `C[C@H]1C=C[C@H]2CCCC[C@@H]2[C@H]1C(=O)[C@H]1CC2=C(C(=O)O)CCN2C1=O` belongs “inactive”.
The same measure, in the same setting: to `C/C(=C\CC[C@@H](C)[C@H]1CC[C@]2(C)C3=CCC4C(C)(C)[C@@H](O)C[C@@H](O)[C@]4(C)C3[C@H](O)C[C@@]12C)CO` (stereo partly specified) belongs “inactive”; to `COC12OC1(C13OC1(OC)C(=O)c1cc4cc(C)oc(=O)c4c(O)c1C3O)C(O)c1c(cc3cc(C)oc(=O)c3c1O)C2=O` (stereo unspecified), “inactive”.
On to `CO[C@H]1[C@@H](OC(=O)/C(C)=C\[C@@H]2O[C@@H]2[C@H]2O[C@H]2C)[C@H](O)[C@H](OCC23C[C@@H]4[C@H](C)CC[C@H]4C4(C=O)CC2C=C(C(C)C)C34C(=O)O)O[C@@H]1C` (stereo partly specified), for which the Potency result was “inactive”.

For the origin of these results see PubChem BioAssay (NCATS).
